Shown are actives, neighbours in structure and some others; about 1.6% of the full set was active somewhere.
eIF4E 4G PPI = eIF4E–eIF4G protein interaction inhibitors, primary screen, biochemical, uHTS, TR-FRET, eIF4GI fragment. inhibition, % at 21.7 µM. Eukaryotic translation initiation factor 4E (Mus musculus) + Eukaryotic translation …. 220,000 compounds, 0.37% hits. AID 782, 2007. TR-FRET eIF4E-eIF4GI(517-606) binding, 2 h;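 active = inhibition above about 30%, limit read from the data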
PABP1 MLLE inh = inhibitors of PABP1 MLLE–PAM2 peptide binding, primary screen, biochemical, fluorescence polarization, FITC-PAM2, GST-MLLE | Polyadenylate-binding protein 1 (Homo sapiens), P11940 | inhibition, % at 20 µM | 360,000 compounds, 0.36% hits | AID 588489, 2011; in the data active = inhibition above about 35%, passing the limit was not always enough
eIF4H inh = human eIF4H binding inhibitors, primary screen, translation initiation inhibitor project, biochemical, uHTS, fluorescence polarization; eIF4H fluorescence polarization binding assay; inhibition, % at 35 µM; 290,000 compounds, 0.94% hits; Eukaryotic translation initiation factor 4H (Homo sapiens), Q15056;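 note: calls also rest on retests at 20 µM and on dose response follow-up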
PERK inh = block of dimerizer-induced PERK translation repression, primary screen, PERK inhibitor project, CHO PERK-DD cells, SEAP luminescence, HTS. 220,000 compounds, 0.17% hits. CHO PERK-DD fusion, SEAP luminescence translation reporter. inhibition, % at 5.6 µM;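 active = inhibition above the mean inhibition of all tested compounds plus 3 SD, set separately per screening campaign, cut at about 2.9% in these data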;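 note: PERK kinase domain activated by AP20187 dimerizer at 100 nM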
PABP polyA inh = PABP poly(A) RNA binding inhibitors, primary screen, biochemical, fluorescence polarization, uHTS; Polyadenylate-binding protein 1 (Homo sapiens), P11940; inhibition, % at 35 µM; 290,000 compounds, 1% hits; AID 2014, 2009;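 note: calls also rest on retests at 20 µM and on dose response follow-up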
Each line names hits and unclear results; the compound was inactive in the other large screens; [ ] = another dose, or the depositor's remark. Unless noted, the rule behind the calls is not given here.

Cc1cccn2c(=O)c3cc(S(=O)(=O)c4ccccc4)c(=N)n(Cc4ccco4)c3nc12	none
CCn1c(SCC(=O)O)nc2sc3c(c2c1=O)CCC3	none
COc1ccc2c(Cl)c(C(=O)N/N=C/c3ccc4c(c3)OCO4)sc2c1	none
COc1ccc(NC(=O)c2ccccc2)c([N+](=O)[O-])c1	eIF4H inh inconclusive, PABP polyA inh 1.5
COc1ccccc1N1CCN(CC(=O)c2c(C)[nH]c3cc(C)ccc23)CC1	none
CC(=O)C1=C(C)NC(SCC(=O)c2ccc(Cl)c(Cl)c2)=C(C#N)C1c1ccco1 (stereo unspecified)	eIF4H inh 71.0, PABP polyA inh 59.9 (no result: eIF4E 4G PPI)
COC(=O)C1=C(C)N(Cc2ccccc2)C(=NCc2cc(OC)c(OC)c(OC)c2)N[C@H]1CCc1ccccc1	none (no result: eIF4E 4G PPI, eIF4H inh, PERK inh, PABP polyA inh)
O=C(O)c1ccccc1/C=N/NC(=O)c1cc(-c2ccco2)nc2ccccc12	eIF4E 4G PPI 45, eIF4H inh 82, PABP polyA inh 76
O=C(CN1C(=O)S/C(=C\c2ccc(Cl)cc2)C1=O)NNC(=O)c1ccccc1O	eIF4E 4G PPI 33
Cc1nn(-c2ccccc2)c(Cl)c1/C=N/Nc1ccc(S(=O)(=O)Nc2ccccc2C(=O)O)cc1[N+](=O)[O-]	eIF4H inh 92, PABP polyA inh 54
O=c1[nH]c2cc3c(cc2cc1CN(CCN1CCOCC1)C(=S)NCC1CCCO1)OCO3 (stereo unspecified)	none
COC(=O)c1c(C)[nH]c(O)c1C=Nc1ccc(C(C)C)cc1	eIF4H inh 85.3, PABP polyA inh 80.2
Cc1cccc(NC(=O)C(NS(=O)(=O)c2ccc3c(c2)CCC(=O)N3)c2ccccc2)n1 (stereo unspecified)	PABP1 MLLE inh 44
C[C@H](O)[C@@H]1C(=O)N2CCc3ccc(-c4cccc(F)c4)cc3[C@@H]2C[C@@H]1N(C)S(=O)(=O)c1ccccc1	none (no result: eIF4E 4G PPI, eIF4H inh, PERK inh, PABP polyA inh)
O=S(=O)(c1ccccc1)c1cnn2c(C(F)(F)F)cc(-c3ccc(F)cc3)nc12	none
O=CNn1cnc2c(oc3nc(-c4ccccc4)cc(-c4ccco4)c32)c1=O	eIF4H inh 51
c1ccc(SCCc2ccncc2)cc1	none
COC(=O)CNC(c1ccccc1)c1cc(Br)ccc1NC(C)=O (stereo unspecified)	none
COC(=O)CC1=C(C(=O)OC)C(c2ccncc2)C(C#N)=C(N)O1 (stereo unspecified)	PABP polyA inh 105
O=c1[nH]c2ccc(NC(=S)Nc3ccccc3Cl)cc2[nH]1	PABP1 MLLE inh 37.9
COc1ccc(CCC(=O)NCCOc2ccc(C)cc2)cc1	none (no result: eIF4E 4G PPI, PERK inh)
CCN(CC)S(=O)(=O)c1cc(NC(=O)C(C)Nc2ccccc2N2CCOCC2)ccc1C (stereo unspecified)	none
CNC(=O)C(=O)NCC1OCCCN1S(=O)(=O)c1cccs1 (stereo unspecified)	none
O=C(COc1c(F)c(F)c(C(F)(F)F)c(F)c1F)Nc1ccc(N2CCOCC2)c(Cl)c1	none
CN(C)CCCN1C(=O)c2cccc3c(Br)ccc(c23)C1=O	PABP1 MLLE inh 57
Cc1ccc(C)c(NC(=S)NNC(=O)c2csc(C(C)C)c2)c1	PABP1 MLLE inh 39, eIF4H inh 13, PABP polyA inh 66
COc1ccc(CCNc2nc3ccccc3n3nnnc23)cc1OC	eIF4H inh inconclusive, PABP polyA inh 120
Oc1ccc(C(=S)N2CCCC2)cc1	none (no result: eIF4E 4G PPI, PERK inh)
COc1ccc(NC(=O)CCn2c(=S)[nH]c3ccccc3c2=O)cc1OC	none (no result: eIF4E 4G PPI, PERK inh)
O=C1N/C(=C/c2cccn2-c2ccc(F)cc2)C(=O)N1Cc1ccccc1F	none
O=C(N/N=C/c1sc(=O)[nH]c1-[n+]1ccc2ccccc2c1)c1ccccc1[O-]	none (no result: eIF4E 4G PPI, eIF4H inh, PERK inh, PABP polyA inh)
Cc1ccc(S(=O)(=O)NCCCN(C)C)cc1	PERK inh 3.2
COc1ccc(OC(=O)CN2C(=O)C3C4CCC(C4)C3C2=O)cc1 (stereo unspecified)	PABP polyA inh active
Cc1cscc1NC(=O)/C=C/C(=O)O	PERK inh 3.5
COc1ccc(NS(=O)(=O)c2cc(NC(=O)C3CCCO3)ccc2N2CCCC2)cc1 (stereo unspecified)	none
O=C(c1cc([N+](=O)[O-])cc([N+](=O)[O-])c1)N1CCN(C(=O)c2ccco2)CC1	none
O=C(O)c1cccc(-n2cccc2/C=C/[N+](=O)[O-])c1	eIF4H inh 94, PERK inh 3.2, PABP polyA inh 76
C=CCOc1ccc(CNc2ccc3[nH]c(=O)[nH]c3c2)cc1OC	eIF4H inh 104, PABP polyA inh 9.0
CCc1ccc(S(=O)(=O)/N=C2\C=CC(=O)c3ccccc32)cc1	none (no result: PABP1 MLLE inh)
CCCNC(=O)COC(=O)c1cc(-c2ccc(OC)cc2)nc2ccccc12	PABP polyA inh 51
CN1C(=O)C2(c3ccccc31)C1CCCC=C1C(C#N)=C(N)C2(C#N)C#N (stereo unspecified)	eIF4H inh 44, PABP polyA inh 66
Oc1cccc(C(=S)N2CCCCC2)c1	PABP1 MLLE inh 38
S=c1[nH]nc(-c2ccco2)n1/N=C/C=C/c1ccccc1	none
CCN(CC)CCCN1C(=O)C(O)=C(C(=O)c2ccc(C)o2)C1c1ccc(C)o1 (stereo unspecified)	PABP polyA inh 120
Cc1cccc(/C=C/c2nc3ccccc3c(=O)n2Cc2ccccc2)c1	eIF4H inh 76.1, PABP polyA inh 19.7
Cc1ccc(C(=O)N2CCCCC2)cc1NC1=C(Cl)C(=O)N(Cc2ccccc2)C1=O	none (no result: eIF4E 4G PPI, eIF4H inh, PERK inh, PABP polyA inh)
O=C(CCN1C(=O)/C(=C/c2ccco2)SC1=S)Nc1ccc(O)cc1C(=O)O	eIF4H inh 101, PABP polyA inh 94 (no result: eIF4E 4G PPI, PERK inh)
N=c1c(C(=O)NCc2ccco2)cc2c(=O)n3ccccc3nc2n1Cc1ccccc1	eIF4H inh 77, PABP polyA inh 69
COc1ccc(COc2ccc(C3C(S(=O)(=O)c4ccccc4)CON3C)cc2OC)cc1 (stereo unspecified)	none
CC(Nc1nc(-c2ccc(F)cc2)cs1)c1nc2cc(Cl)c(Cl)cc2n1CCCO (stereo unspecified)	none (no result: eIF4E 4G PPI, eIF4H inh, PERK inh, PABP polyA inh)
CCC(Oc1ccccc1)C(=O)O/N=C(\N)c1ccc(OC)c(OC)c1 (stereo unspecified)	eIF4H inh active, PABP polyA inh 122
Cc1ccc(CNC(=O)c2cc3c(=O)n4ccccc4nc3n(Cc3ccco3)c2=N)cc1	eIF4H inh 56, PABP polyA inh 41 (no result: eIF4E 4G PPI, PERK inh)
Cc1[nH]c2ccccc2c1C1=NNC(=Nc2ccc(F)cc2)SC1	eIF4H inh active, PABP polyA inh 86
CCCOC(=O)c1ccc(OCC(O)CN2CCN(C(=O)c3ccccc3)CC2)cc1 (stereo unspecified)	eIF4E 4G PPI 34
Cc1cc(C)nc(SCC(=O)NC2=NC(=O)C(C)S2)n1 (stereo unspecified)	none (no result: PABP1 MLLE inh)
COCCCN(C(=O)c1cc2c(s1)CCC2)c1c(N)n(Cc2ccccc2)c(=O)[nH]c1=O	none
CCCc1nnc(NC(=O)CNc2ccc(F)cc2)s1	PERK inh 3.1
CC1(C)CC2=C(CO1)C(=S)NC(c1ccccc1)N2CC1CCCO1 (stereo unspecified)	eIF4E 4G PPI 95, PABP1 MLLE inh 42
CCOC(=O)CCC(=O)NCc1ccc2c(c1)cc(C)n2C	PABP polyA inh 104
